# Compound activity from PubChem.
# ELG1 DNA repair: qHTS screen for small molecules that inhibit ELG1-dependent DNA repair in human embryonic kidney (HEK293T) cells expressing luciferase-tagged ELG1. HEK293T ELG1-luciferase reporter, luminescence, 16 h; DNA damage induced by 5-fluorouridine. Potency, µM (series often up to 46.1 µM), hits mostly inhibitors. hit rate 2.3% among 330,000. AID 504467, 2011; note: nearly all actives have a fitted effect of over 55% in size
#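 5-Fluorouridine DNA damage + compound/DMSO, 2,000 cells/well, 16 h, 37 °C/5% CO2. ONE-Glo, 30 min RT, luminescence. Readout = decrease in reporter signal.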
# IL-1B inflam inh: qHTS for Inhibitors of Inflammasome Signaling: IL-1-beta AlphaLISA Primary Screen; THP-1 LPS/ATP IL-1B secretion, AlphaLISA, 16 h; stronger effect = lower value; activity change, % at 57.5 µM; hit rate 4.7% among 360,000; in the data active = activity change below about -50%; inconclusive = mostly about -30% to -49%
#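 THP-1 cells pretreated 1 hr with compounds (up to 57.5 uM final), then stimulated with LPS (250 ng/mL final) plus ATP (1.25 mM final); secreted IL-1B measured by AlphaLISA after 16 hr, decreased signal indicating inhibition.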
# DT40 TDP1 no CPT: qHTS for Inhibitors of human tyrosyl-DNA phosphodiesterase 1 (TDP1): qHTS in cells in absence of CPT; DT40 Tdp1-/- hTDP1 cells, no CPT, ATP luminescence, 48 h; Potency, µM (titrated, usually from 46.2 µM), usual class: inhibitors; hit rate 15% among 420,000; note: nearly all actives have a fitted effect of over 55% in size
#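 Compound effects on proliferation are scored in DT40 Tdp1-/-;hTDP1 cells in the absence of CPT. ATP levels (CellTiter-Glo luminescence) are recorded after a ≥48 hr, 37 °C incubation.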
# DT40 TDP1 CPT: qHTS for Inhibitors of human tyrosyl-DNA phosphodiesterase 1 (TDP1): qHTS in cells in presence of CPT | chicken DT40 Tdp1-/-;hTDP1 cells + 20 nM CPT, ATP luminescence, 48 h | Potency, µM (series often up to 46.2 µM), hits mostly inhibitors | hit rate 12% among 420,000; note: nearly all actives have a fitted effect of over 55% in size
#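 Chicken DT40 Tdp1-/- cells complemented with human TDP1, 400 cells/well, exposed to compounds plus 20 nM camptothecin for at least 48 h at 37 C; viability read as ATP content by CellTiter-Glo luminescence.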
# HT1080 IDH1KD tx: qHTS for induction of synthetic lethality in tumor cells producing 2HG: qHTS for the HT-1080-IDH1KD cell line | AID 686971, 2013 | hit rate 2% among 360,000 | Potency, µM (doses to about 46.1 µM), usual class: cytotoxic | HT-1080 IDH1 knockdown viability, ATP luminescence, 48 h
#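 IDH1KD HT-1080 cells, 750/well, RPMI + 5% FBS; compound pinned after 2 h settling; 48 h, 37 °C; CellTiter-Glo luminescence; % activity normalised to DMSO and no-cell wells; curves fitted, classed by r2 and efficacy.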
# HT1080NT lethal: qHTS for induction of synthetic lethality in tumor cells producing 2HG: qHTS for the HT-1080-NT fibrosarcoma cell line. Potency, µM (top dose mostly 46.1 µM), most hits filed as cytotoxic. hit rate 1.6% among 360,000. HT-1080-NT fibrosarcoma viability, CellTiter-Glo ATP luminescence, 48 h;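 note: NT is the 2HG producing partner of a matched IDH1 knockdown line; nearly all actives have a fitted effect of over 55% in size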
#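 HT-1080-NT; 750 cells/well; 5% FBS RPMI; 48 h compound, 37 degrees C; CellTiter-Glo luminescence; curve fitting and curve-class assignment.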
# A number is an active result; i = inactive; ? = inconclusive; nt = not tested or not shown; [ ] = remark or other dose. Compounds with a hit are over-represented: about 19% of the library has one in this group of screens. Unless noted, calls come from the whole dose curve; as a rule, active = well fitted curve in the direction sought with a large enough effect; inconclusive = small, poorly fitted or top-dose-only effect, or another doubt; inactive = no such curve, though single readings can be large; an effect the other way counts as inactive or inconclusive.
SMILES,ELG1 DNA repair,IL-1B inflam inh,DT40 TDP1 no CPT,DT40 TDP1 CPT,HT1080 IDH1KD tx,HT1080NT lethal
NNc1ccccc1,nt,nt,i,i,nt,nt
C=C1C(=O)O[C@H]2C[C@@H](C)[C@@H]3C=CC(=O)[C@@]3(C)C[C@H]12,?,-111,0.65µM,1µM,8.2µM,?
O=C1C=C2C=C[C@@H]3CC2(O1)[C@H]1CCCCN31,?,-95.9,18.4µM,?,?,i
N#Cc1cccc(NC(=O)N2CC3(CCN(C(=O)Oc4ccccc4)CC3)C2)c1,nt,nt,?,i,nt,nt
Cc1nc(-c2cccc(NC(=O)c3ccc(Cl)c(S(=O)(=O)N4CCCC4)c3)c2)cs1,nt,i,8.2µM,?,i,i
CCCCCNC(=O)C(c1ccncc1)n1c(=O)c(-c2cc3ccccc3[nH]2)nc2ccccc21 (configuration not stated),nt,?,?,16µM,16µM,?
COc1cccc(C(=O)C2CN(C)CC2c2ccc(Cl)cc2)c1 (configuration not stated),i,-58.9,?,?,i,i
Cc1cc(O)c2c3c(c(=O)oc2c1)CCC(C)C3 (configuration not stated),?,i,11.6µM,14.6µM,i,i
CC1CCN(C(=O)N2c3ccccc3Sc3ccccc32)CC1,i,i,?,?,i[9.24 µM],?
OCC(Br)CBr (configuration not stated),i,i,i,i,i,i
CCOC(=O)C1C(C=C(C)C)C1(C)C (configuration not stated),nt,nt,i,i,nt,nt
c1ccc(CN2CCC3(CCc4ccccc43)CC2)cc1,nt,nt,?,24µM,nt,nt
COc1ccc2nc(NC(=O)c3nc(S(=O)(=O)Cc4cccc(C)c4)ncc3Cl)sc2c1,nt,nt,2.1µM,1.6µM,nt,nt
CC1CC(C)CN(S(=O)(=O)c2ccc3c(c2)oc(=O)n3CC(=O)N(C)Cc2ccccc2)C1 (configuration not stated),i,i,?,?,i,i
Cn1c(O)c(C2=NNC(c3ccc(Cl)cc3)C2)c(=O)n(C)c1=O (configuration not stated),?,i,?,26µM,?,i
Oc1ccc2c3c1O[C@H]1c4[nH]c5c(c4C[C@@]4(O)[C@@H](C2)N(CC2CC2)CC[C@]314)C[C@@]1(O)[C@H]2Cc3ccc(O)c4c3[C@@]1(CCN2CC1CC1)[C@H]5O4,nt,nt,i,i,nt,nt
CCN(C[C@H]1N[C@@](C)(C(=O)OC)[C@H]2C(=O)N(Cc3ccccc3)C(=O)[C@@H]12)S(=O)(=O)c1ccc(C(C)(C)C)cc1,i,i,23µM,21µM,i,i
O=C1OC(=O)C2C3CCC(O3)C12 (configuration not stated),?,nt,i,i,nt,nt
O=C(Oc1ccccc1)N1CCC2(CC1)CCN(C(c1ccccc1)c1ccccc1)CC2,nt,nt,i,i,nt,nt
N#Cc1cn(C2OC(CO)C(O)C2O)c2ncnc(N)c12 (configuration not stated),nt,-108,0.015µM,0.015µM,0.21µM,?
Cc1cc2cc(CNC(=O)Nc3ccc(Cl)c(Cl)c3)ccc2n1C,i,i,?,i,i,i
CC(CN(C)C1CCN(C)CC1)c1ccccc1 (configuration not stated),i,i,i,i,i,i
CN(C)C1C(=O)C(C(N)=O)=C(O)C2(O)C(=O)C3=C(O)c4c(O)cccc4C(C)(O)C3C(O)C12 (configuration not stated),?,i,7.31µM,10.3µM,i,i
O=C1NC(=O)C(=Cc2ccc(-c3ccc(F)cc3O)o2)C(=O)N1,?,-76.9,?,?,?,?
COc1ccc(-n2c(-c3ccccc3Br)nc3ccccc3c2=O)cc1,i,i,20.6µM,?,i,?
SMILES,ELG1 DNA repair,IL-1B inflam inh,DT40 TDP1 no CPT,DT40 TDP1 CPT,HT1080 IDH1KD tx,HT1080NT lethal
CN1CCN(c2ccccc2N)CC1,nt,i,i,i,i,i
CC(Nc1cc(C)cc(C)c1)=[N+](C)CCNS(=O)(=O)c1ccc(Cl)cc1,i,-79,i,13µM,i,i
CC=CC(C)=CC(C)C(=O)CC(O)CC1CC(=O)NC(=O)C1 (configuration not stated),nt,i,5.8µM,8.2µM,i,i
O=C1NC(=O)C(=Cc2ccc(-c3ccc(Cl)cc3)o2)C(=O)N1,?,-108.0,8.2µM,5.8µM,i,i
CCCCn1c(O)c(C(C)=NCCc2c[nH]c3ccccc23)c(=O)[nH]c1=O,?,i,16.4µM,?,i,i
N#CCCn1cc(C(=O)Nc2ccccc2Br)c(-c2ccc([N+](=O)[O-])cc2)n1,i,i,?,i,i,i
O=C(O)[C@H](O)[C@@H](O)C(=O)O,i,i,i,i,i,i
COc1cc(CCN)ccc1O,i,i,i,i,i,i
O=c1c2ccccc2nc(-c2ccccc2)n1-c1ccncc1,i,i,i,?,i,i
CCOC(=O)C(=CNc1ccc(C(O)(C(=O)OCC)C(F)(F)F)cc1C)C(=O)OCC (configuration not stated),18µM,i,12µM,21µM,i,i
Cc1cscn1,?,i,?,i,i,i
C=CCn1c(O)c(C(C)=NCCc2c[nH]c3ccccc23)c(=O)[nH]c1=O,?,i,i,i,i,i
O=[N+]([O-])c1ccccc1CN1CC=C(c2ccc(F)cc2)CC1,?,i,?,23µM,i,i
CS(=O)(=O)c1ccc(C2=C(CNC(=O)c3ccncc3)[C@H]3CC[C@@H](C2)N3CCOc2ccccc2)cc1,nt,i,i,i,i,i
O=C1CC(=O)N(c2ccccc2)C(=O)N1c1ccccc1,i,i,i,i,i,i
Oc1ccc(O)c2c1C1(Cl)C(Cl)=C(Cl)C2(Cl)C1(Cl)Cl,nt,-61,16µM,23µM,23µM,?
O=C1NCCCCC1(Cl)Cl,nt,i,i,i,i,i
Cc1cc(C)nc(-n2c(C)nc3cc(Cl)ccc3c2=O)c1,i,i,?,i,i,i
O=C1NCN(c2ccccc2)C12CCN(C(c1cccc3ccccc13)c1nnnn1C1CCCCC1)CC2 (configuration not stated),nt,i,?,23.1µM,i,?
Cc1ccccc1NC(=O)CSc1nc2ccccc2c2nc(CCn3c(C)nc4ccccc43)nn12,nt,nt,18µM,15µM,nt,nt
